Test systems include HT29 colon; SNB-75 CNS; SNB-19 CNS; U251 CNS; PC-3 prostate; SK-MEL-5 melanoma; UACC-62 melanoma; LOX IMVI melanoma; SK-MEL-28 melanoma; SK-MEL-2 melanoma; EKVX NSCLC; SN12C renal; UO-31 renal; TK-10 renal; ACHN renal; CAKI-1 renal; CCRF-CEM leukemia; MOLT-4 leukemia; A498 renal.
What all share (assay): NCI-60 one-dose screen, 48 h (100 = growth as untreated, 0 = no growth, -100 = all killed)
Conditions in all cases: 10 µM unless noted

The structures appear in SMILES notation. About 83,000 compounds went through this panel and 20% of them were active in at least one assay; those are over-represented in the sample as a whole.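 Cells were grown in 96-well plates and exposed to the test compound at a single concentration for 48 hours; results are reported as percent growth, with values below 10 considered active.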 A number with no mark means an inactive call. Calls of active or inactive are those of the source.

Turning to `C=C1C(=O)O[C@H]2[C@H]1CC/C(CNC(=O)/C=C/c1ccccc1F)=C\CC[C@@]1(C)O[C@@H]21`, the growth with HT29 colon is -17.2% (active); in the test on SNB-75 CNS it was 94.1%; in the test on SNB-19 CNS, 56.4%; with U251 CNS it was 52.5%; in the test with PC-3 prostate, 37.3%; with SK-MEL-5 melanoma, 66.1%. The growth in the test with UACC-62 melanoma is -5.46% (active); in the test on LOX IMVI melanoma it was -25% (active); in the test with SK-MEL-28 melanoma, -33.9% (active); in the test with SK-MEL-2 melanoma, 54.7%; in the test with EKVX NSCLC it was -18.9% (active); in the test on SN12C renal, 8.82% (active). In addition, the growth is -95.9% (active) in the test on UO-31 renal; -29% (active) in the test on TK-10 renal; -65.6% (active) in the test with ACHN renal; -84.4% (active) in the test on CAKI-1 renal; -0.259% (active) in the test with CCRF-CEM leukemia; -12% (active) in the test on MOLT-4 leukemia.
`c1cnc2nc3c(cc2c1)oc1ccccc13`: the growth in the test on HT29 colon is 105%; with SNB-75 CNS, 76.6%; in the test on SNB-19 CNS it was 92%; with U251 CNS it was 97%; with PC-3 prostate, 104%; with SK-MEL-5 melanoma it was 91.2%. In addition, the growth was 87.1% in the test with UACC-62 melanoma; 97.7% in the test with LOX IMVI melanoma; 111% with SK-MEL-28 melanoma; 101% in the test with SK-MEL-2 melanoma; 102% with EKVX NSCLC; 94.8% with SN12C renal. Besides, the growth in the test with UO-31 renal is 68.3%; in the test with TK-10 renal it was 107%; in the test on ACHN renal it was 93.3%; in the test on CAKI-1 renal, 80%; in the test on A498 renal it was 69.3%; with MOLT-4 leukemia, 92.8%.
Regarding `O=C(Nc1ccc2ncnc(Nc3ccc(Oc4cccc(F)c4)c(Cl)c3)c2c1)c1ccc(CNCCO)cc1`, the growth was -69.2% (active) in the test on HT29 colon; 65.1% with SNB-75 CNS; 58.8% in the test on SNB-19 CNS; -34% (active) in the test with U251 CNS; 27.7% in the test on PC-3 prostate; 73.7% with SK-MEL-5 melanoma. Besides, the growth was 106% in the test on UACC-62 melanoma; -76.2% (active) in the test on LOX IMVI melanoma; -44.9% (active) in the test with SK-MEL-28 melanoma; 94.2% in the test with SK-MEL-2 melanoma; 47.9% with EKVX NSCLC; 48.6% in the test with SN12C renal. Besides, the growth in the test on UO-31 renal was 73.9%; in the test on TK-10 renal it was 57.1%; in the test with ACHN renal it was 28.8%; in the test on CAKI-1 renal, 55.4%; with A498 renal, 71.6%; with CCRF-CEM leukemia, -19.9% (active). In addition, the growth in the test on MOLT-4 leukemia was -0.727% (active).
In the case of `CN1CCN(CC#CCNC(=O)[C@]23CCC(C)(C)C[C@H]2C2=CC[C@@H]4[C@@]5(C)Cc6c([nH]c7ccccc67)C(C)(C)[C@@H]5CC[C@@]4(C)[C@]2(C)CC3)CC1`, the growth in the test on HT29 colon was 7.18% (active); in the test with SNB-75 CNS, 92.7%; with SNB-19 CNS, 79.3%; in the test on U251 CNS, 42.7%; in the test on PC-3 prostate, 56.7%; in the test with SK-MEL-5 melanoma it was 75.1%. Besides, the growth was 95.7% in the test with UACC-62 melanoma; 66.7% in the test with LOX IMVI melanoma; 79% in the test on SK-MEL-28 melanoma; 98.3% in the test on SK-MEL-2 melanoma; 83.3% in the test on EKVX NSCLC; 77.8% in the test with SN12C renal. Besides, the growth in the test on UO-31 renal was 64.2%; with TK-10 renal it was 91.8%; with ACHN renal it was 95.3%; with CAKI-1 renal it was 87.2%; in the test on CCRF-CEM leukemia it was 48.8%; with MOLT-4 leukemia it was 31.2%.
Take `CCCCCCCCOc1ccc(/C=N/Nc2cc(C)nc3ccc(Cl)cc23)cc1`: the growth is -55.9% (active) in the test on HT29 colon; 52.2% with SNB-75 CNS; 9.5% (active) in the test with SNB-19 CNS; -61% (active) in the test with U251 CNS; -62.9% (active) in the test on PC-3 prostate; 96% in the test on SK-MEL-5 melanoma. Also, the growth in the test on UACC-62 melanoma was 91.2%; in the test with LOX IMVI melanoma, -90.7% (active); with SK-MEL-28 melanoma it was 64.3%; with SK-MEL-2 melanoma it was 95.6%; with EKVX NSCLC, 55.7%; in the test on SN12C renal it was -82.4% (active). The growth was 79.2% with UO-31 renal; -35.7% (active) with TK-10 renal; -1.15% (active) in the test with ACHN renal; 41.6% with CAKI-1 renal; 2.23% (active) with CCRF-CEM leukemia; -14.1% (active) in the test with MOLT-4 leukemia.
Consider `C=C(C)[C@@H]1CC[C@]2(C(=O)O)CC[C@]3(C)[C@H](CC[C@@H]4[C@@]5(C)C[C@@H](CC#Cc6ccc(Br)cc6)C(=O)C(C)(C)[C@@H]5CC[C@]43C)[C@@H]12`, for which the growth in the test with HT29 colon was 30.7%; in the test on SNB-75 CNS, 70.9%; with SNB-19 CNS, 40.7%; with PC-3 prostate it was 28.7%; in the test with SK-MEL-5 melanoma, 68.6%; with UACC-62 melanoma, -29% (active). In addition, the growth with LOX IMVI melanoma was 52%; in the test with SK-MEL-28 melanoma, -35.5% (active); in the test on SK-MEL-2 melanoma, -12.6% (active); with EKVX NSCLC, 52.1%; with SN12C renal it was 4.51% (active); in the test with UO-31 renal, 68%. The growth with TK-10 renal was 62%; in the test on A498 renal, -4.41% (active); with CCRF-CEM leukemia it was 28.9%; in the test with MOLT-4 leukemia, 31.9%.
Turning to `Fc1ccc2nc3c(cc2c1)CSc1nnc(-c2ccc[nH]c2=S)n1N3`, the growth was 108% in the test with HT29 colon; 75.8% with SNB-75 CNS; 98.1% in the test with SNB-19 CNS; 107% in the test on U251 CNS; 91.5% in the test on PC-3 prostate; 96.4% in the test on SK-MEL-5 melanoma. In addition, the growth with UACC-62 melanoma is 91.7%; in the test on LOX IMVI melanoma, 96.1%; with SK-MEL-28 melanoma, 102%; in the test with SK-MEL-2 melanoma, 98.3%; with EKVX NSCLC it was 94.2%; in the test with SN12C renal, 98.2%. Besides, the growth is 82% with UO-31 renal; 110% in the test with TK-10 renal; 94% with ACHN renal; 83.8% in the test with CAKI-1 renal; 92.1% in the test with A498 renal; 98.9% in the test with CCRF-CEM leukemia. The growth in the test with MOLT-4 leukemia is 101%.
Regarding `Fc1ccc(-n2cc(COc3ncnc4sc5c(c34)CCCC5)nn2)cc1Cl`, the growth is 97.3% with HT29 colon; 90.5% in the test on SNB-75 CNS; 94.7% in the test with SNB-19 CNS; 99.7% in the test on U251 CNS; 89.5% in the test on PC-3 prostate; 103% in the test with SK-MEL-5 melanoma. Further, the growth with UACC-62 melanoma is 92.2%; with LOX IMVI melanoma it was 93.7%; in the test on SK-MEL-28 melanoma it was 110%; in the test on SK-MEL-2 melanoma, 103%; with EKVX NSCLC, 94.1%; with SN12C renal, 98.7%. The growth with UO-31 renal is 82.3%; with TK-10 renal, 113%; with ACHN renal, 102%; in the test on CAKI-1 renal, 92.7%; with CCRF-CEM leukemia, 89%; with MOLT-4 leukemia, 98.8%.
